For 13 compounds, growth results are on record in PubChem BioAssay (NCI).

Some test systems named below: SR leukemia; RPMI-8226 leukemia; OVCAR-8 ovarian; OVCAR-5 ovarian; OVCAR-4 ovarian; SK-OV-3 ovarian; IGROV1 ovarian; OVCAR-3 ovarian; HS 578T breast; NCI/ADR-RES ovarian.
Common to all, as to assay: NCI-60 one-dose screen, 48 h (100 = growth as untreated, 0 = no growth, -100 = all killed)
Holding throughout (conditions): 10 µM unless noted

About 83,000 compounds went through this panel and 20% of them were active in at least one assay; those are over-represented in the sample as a whole.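 Values shown are percent growth following 48 h exposure of cells in 96-well plates to a single concentration of compound; below 10 was considered active.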 Values without a mark were called inactive. Activity calls are given as the source filed them.

As for `N=C(N)c1ccc(-c2ccc(-c3ccc(F)cc3)s2)s1`, the growth with SR leukemia was -32.6% (active); in the assay with RPMI-8226 leukemia, -18.6% (active); in the assay with OVCAR-8 ovarian, -54.7% (active); with OVCAR-5 ovarian it was -28.8% (active); in the assay on OVCAR-4 ovarian, -23.8% (active); in the assay on SK-OV-3 ovarian, 80.5%. For the same compound, the growth was -27.5% (active) with IGROV1 ovarian, -57.8% (active) with OVCAR-3 ovarian, 84.6% in the assay on HS 578T breast and -33.3% (active) with NCI/ADR-RES ovarian.
For `C[N+](C)(C/C=C/c1ccccc1)Cc1ccccc1`, the growth in the assay on SR leukemia was 97.7%; in the assay with RPMI-8226 leukemia, 123%; with OVCAR-8 ovarian it was 107%; with OVCAR-5 ovarian, 81.2%; in the assay with OVCAR-4 ovarian, 97.4%; in the assay on SK-OV-3 ovarian it was 107%. Moreover, the growth in the assay with IGROV1 ovarian is 94.5%; with OVCAR-3 ovarian it was 96.4%; in the assay on HS 578T breast, 106%; with NCI/ADR-RES ovarian it was 99.1%.
Take `N=c1sc(Cc2cc(Cl)ccc2Cl)cn1CC(=O)c1ccccc1`: the growth in the assay on SR leukemia was 27.4%; with RPMI-8226 leukemia, 70.4%; in the assay on OVCAR-8 ovarian it was 62.6%; with OVCAR-5 ovarian it was 47.8%; in the assay on OVCAR-4 ovarian, 56.5%; in the assay with SK-OV-3 ovarian, 67.9%. Moreover, the growth in the assay with IGROV1 ovarian is 35.6%; with OVCAR-3 ovarian, 45.4%; in the assay with HS 578T breast it was 59.2%; with NCI/ADR-RES ovarian, 36%.
In the case of `CCN1C(=O)N(CC)C2C1NN=c1s/c(=C\c3ccccc3Br)c(=O)n12` (stereo not given), the growth in the assay with SR leukemia was 13.6%; in the assay on RPMI-8226 leukemia it was 15.5%; with OVCAR-8 ovarian, 1.17% (active); with OVCAR-5 ovarian, 28%; with OVCAR-4 ovarian, 49.7%; with SK-OV-3 ovarian, 38.1%. The growth is 16.9% in the assay on IGROV1 ovarian, 2.96% (active) in the assay on OVCAR-3 ovarian, 16.1% in the assay on HS 578T breast and 7.75% (active) with NCI/ADR-RES ovarian.
As to `N#CCC1=NC(c2cccs2)=Nc2ccccc2S1`, the growth in the assay on SR leukemia is 91.5%; in the assay with RPMI-8226 leukemia, 65.7%; in the assay on OVCAR-8 ovarian, 95.9%; with OVCAR-5 ovarian, 86.6%; in the assay on OVCAR-4 ovarian, 93.8%; with SK-OV-3 ovarian, 76.4%. Also, the growth was 86.4% in the assay on IGROV1 ovarian, 95.3% in the assay on OVCAR-3 ovarian, 96.2% in the assay on HS 578T breast and 98% in the assay on NCI/ADR-RES ovarian.
`CCN(CC)CCOc1nc2c3ccc(Cl)cc3nn2c2ccccc12`: the growth in the assay on SR leukemia was 5.43% (active); in the assay on RPMI-8226 leukemia, -8.15% (active); with OVCAR-8 ovarian, 28.6%; in the assay on OVCAR-5 ovarian, 34%; in the assay on OVCAR-4 ovarian, 35.4%; in the assay with SK-OV-3 ovarian it was 56%. Moreover, the growth was 10.1% with IGROV1 ovarian, 54.6% with OVCAR-3 ovarian, 55.2% in the assay with HS 578T breast and 25.3% in the assay on NCI/ADR-RES ovarian.
Regarding `O=C(/C=C/c1cccc(Cl)c1)c1cccc(OCCCCOc2cccc(C(=O)/C=C/c3cccc(Cl)c3)c2)c1`, the growth in the assay with SR leukemia was 39.5%; with RPMI-8226 leukemia, -26.8% (active); in the assay on OVCAR-8 ovarian, 97.3%; in the assay with OVCAR-5 ovarian it was 109%; with OVCAR-4 ovarian, 93.3%; in the assay with SK-OV-3 ovarian it was 113%. The growth was 88.9% in the assay on IGROV1 ovarian, 91.9% with OVCAR-3 ovarian, 95.8% with HS 578T breast and 99.7% with NCI/ADR-RES ovarian.
Turning to `Cc1nc2sc(C(=O)Nc3ccc(Cl)cc3)c(N)c2cc1C(O)c1ccccc1` (stereo not given), the growth in the assay on SR leukemia was 11%; with RPMI-8226 leukemia, 15.5%; with OVCAR-8 ovarian, 49.7%; with OVCAR-5 ovarian, 59.6%; in the assay with OVCAR-4 ovarian, 64.9%; in the assay on SK-OV-3 ovarian it was 51.3%. The growth was 53.9% in the assay on IGROV1 ovarian, 5.14% (active) in the assay on OVCAR-3 ovarian, 26.8% with HS 578T breast and 25.8% in the assay with NCI/ADR-RES ovarian.
Take `COC(=O)/C(CCC=C(C)C)=C1\[C@@H](OC(C)=O)C[C@@]2(C)[C@H]1CC(=O)[C@H]1[C@@]3(C)CCC(N4CCCC4)[C@@H](C)[C@@H]3CC[C@@]12C` (stereo not given in full): the growth in the assay with SR leukemia was 56.3%; with RPMI-8226 leukemia it was 85.5%; with OVCAR-8 ovarian, 95.7%; in the assay on OVCAR-5 ovarian it was 96.9%; in the assay on OVCAR-4 ovarian it was 97.5%; in the assay with SK-OV-3 ovarian, 108%. The growth in the assay with IGROV1 ovarian is 102%; in the assay on OVCAR-3 ovarian, 99.1%; in the assay on HS 578T breast, 89.1%; with NCI/ADR-RES ovarian, 99.3%.
As to `Cc1ccc(/C=C(\C#N)C(=O)Nc2ncc(Cc3cc(Cl)ccc3Cl)s2)o1`, the growth was 90.1% with SR leukemia; 49.3% with RPMI-8226 leukemia; 49.8% in the assay on OVCAR-8 ovarian; 69.6% in the assay on OVCAR-5 ovarian; 1.2% (active) with OVCAR-4 ovarian; 62% with SK-OV-3 ovarian. Further, the growth is 71.7% in the assay on IGROV1 ovarian, 75.4% with OVCAR-3 ovarian, 13% with HS 578T breast and 52.5% in the assay with NCI/ADR-RES ovarian.
Regarding `C/C(=C(/c1ccc(Cl)cc1)c1ccc(OCCCN(C)C)cc1)c1ccc(Cl)cc1`, the growth was -2.36% (active) in the assay on SR leukemia; 55.6% in the assay on RPMI-8226 leukemia; 96.1% with OVCAR-8 ovarian; 101% in the assay on OVCAR-5 ovarian; 104% with OVCAR-4 ovarian; 120% in the assay with SK-OV-3 ovarian. In addition, the growth was 85.7% in the assay with IGROV1 ovarian, 86.3% in the assay on OVCAR-3 ovarian, 87.1% with HS 578T breast and 97.7% in the assay on NCI/ADR-RES ovarian.
Consider `Cc1nn(-c2ccccc2)c(N2CCCCC2)c1/C=N/NC(=O)Cn1c(=O)sc2ccccc21`, for which the growth in the assay with SR leukemia is 93.9%; in the assay on RPMI-8226 leukemia, 65%; in the assay on OVCAR-8 ovarian, 81.1%; with OVCAR-5 ovarian, 82.9%; in the assay on OVCAR-4 ovarian it was 79.3%; in the assay on SK-OV-3 ovarian, 89%. For the same compound, the growth in the assay on IGROV1 ovarian was 67.2%; in the assay on OVCAR-3 ovarian, 81.9%; in the assay on HS 578T breast, 78.7%; in the assay on NCI/ADR-RES ovarian it was 74.9%.
`O=C1CCCc2nc3sc4c(=O)n(-c5ccccc5Cl)nnc4c3cc21`: the growth was 87.8% in the assay with SR leukemia; 87.6% with RPMI-8226 leukemia; 92.2% in the assay with OVCAR-8 ovarian; 100% in the assay on OVCAR-5 ovarian; 105% in the assay on OVCAR-4 ovarian; 107% in the assay with SK-OV-3 ovarian. Also, the growth was 99.9% in the assay on IGROV1 ovarian, 114% in the assay on OVCAR-3 ovarian, 99% in the assay on HS 578T breast and 103% in the assay on NCI/ADR-RES ovarian.
